What all share (assay): DAPPL (digital affinity profiling via proximity ligation, sequencing); 10 mM Tris-HCl pH 7.5, 50 mM NaCl, 1 mM DTT, 4% glycerol, room temperature, 30 min; GST-TFs on glutathione beads, 16-mer random dsDNA library, 0.1% formaldehyde crosslink after washing; high values mean tight binding
The target in one assay is T1, FEV (Homo sapiens, UniProt Q99581 1-238).
T1 sequence: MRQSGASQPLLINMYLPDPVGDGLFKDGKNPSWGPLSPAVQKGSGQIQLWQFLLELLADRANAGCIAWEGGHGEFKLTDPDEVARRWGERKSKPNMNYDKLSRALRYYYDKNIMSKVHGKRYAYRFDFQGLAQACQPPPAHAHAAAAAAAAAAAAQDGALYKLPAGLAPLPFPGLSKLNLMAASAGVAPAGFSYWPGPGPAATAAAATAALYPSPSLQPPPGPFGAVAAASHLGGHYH
The settings on record: protein: recombinant; tags: N-terminal GST; dsDNA, one strand shown. Put shortly: (§1)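 In yeast, human transcription factors were expressed with a GST fusion, then pulled down on glutathione beads and given DNA barcodes. Pooled with a tag-only sample, they were exposed to 200 nmole of a 16-mer random double-stranded DNA library (Tris/NaCl/DTT/glycerol buffer, room temperature, 30 min), washed, crosslinked with 0.1% formaldehyde, proximity-ligated using BsaI/T4 ligase for 1 h at 37 °C, PCR-amplified and read on an Illumina NextSeq500. Each hexamer's frequency of reads for a factor, divided by the matching frequency for the tag-only sample, gives the binding signal.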

Another assay has as its target ETV5 (Homo sapiens, UniProt P41161 1-510). The settings on record: protein: recombinant; tags: N-terminal GST; dsDNA, one strand shown. The gist of the method: as §1
Another assay deals with HSF1 (Homo sapiens, UniProt Q00613 1-529). The settings on record: protein: recombinant; tags: N-terminal GST; chain copies: 3; dsDNA, one strand shown. Put shortly: as §1
In a further assay the target is T2, SPIC (Homo sapiens, UniProt Q8N5J4 1-248).
T2 sequence: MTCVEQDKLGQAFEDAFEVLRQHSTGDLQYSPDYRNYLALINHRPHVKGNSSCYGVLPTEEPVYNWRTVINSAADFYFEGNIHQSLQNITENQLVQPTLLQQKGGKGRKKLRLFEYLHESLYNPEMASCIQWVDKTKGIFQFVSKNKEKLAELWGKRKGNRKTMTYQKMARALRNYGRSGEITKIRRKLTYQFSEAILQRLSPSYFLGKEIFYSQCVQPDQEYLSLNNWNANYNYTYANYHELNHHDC
Conditions: protein: recombinant; tags: N-terminal GST; dsDNA, one strand shown. The gist of the method: as §1

The target in another assay is ELF4 (Homo sapiens, UniProt Q99607 1-663). Conditions: protein: recombinant; tags: N-terminal GST; dsDNA, one strand shown. The gist of the method:
as §1

Another assay deals with T3, ELK4 (Homo sapiens, UniProt P28324-2 1-405).
T3 sequence: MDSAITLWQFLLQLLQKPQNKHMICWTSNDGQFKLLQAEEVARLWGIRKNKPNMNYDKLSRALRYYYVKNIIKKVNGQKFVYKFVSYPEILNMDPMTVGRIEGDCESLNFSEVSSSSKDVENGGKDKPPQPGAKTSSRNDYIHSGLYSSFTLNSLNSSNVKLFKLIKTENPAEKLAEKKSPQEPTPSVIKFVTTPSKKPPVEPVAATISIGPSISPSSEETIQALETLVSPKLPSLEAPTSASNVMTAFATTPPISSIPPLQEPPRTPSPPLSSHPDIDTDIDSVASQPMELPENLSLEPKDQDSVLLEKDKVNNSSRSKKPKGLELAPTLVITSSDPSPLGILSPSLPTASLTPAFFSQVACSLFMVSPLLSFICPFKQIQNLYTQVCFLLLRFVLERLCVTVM
The settings on record: protein: recombinant; tags: N-terminal GST; dsDNA, one strand shown. Put shortly: as §1

The next assay addresses T4, ETV2 (Homo sapiens, UniProt O00321 1-342).
T4 sequence: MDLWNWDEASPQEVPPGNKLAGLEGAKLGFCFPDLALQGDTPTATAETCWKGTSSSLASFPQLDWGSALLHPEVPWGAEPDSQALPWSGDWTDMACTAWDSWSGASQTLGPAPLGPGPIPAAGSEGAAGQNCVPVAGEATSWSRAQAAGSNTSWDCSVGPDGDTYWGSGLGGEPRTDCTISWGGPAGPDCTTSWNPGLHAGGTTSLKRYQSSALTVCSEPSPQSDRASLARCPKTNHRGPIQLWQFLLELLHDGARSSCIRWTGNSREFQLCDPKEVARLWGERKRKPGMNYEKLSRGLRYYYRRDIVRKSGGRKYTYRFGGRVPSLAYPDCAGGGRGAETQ
The settings on record: protein: recombinant; tags: N-terminal GST; dsDNA, one strand shown. Put shortly:
as §1

The target in a further assay is T5, ELF3 (Homo sapiens, UniProt P78545 1-371).
T5 sequence: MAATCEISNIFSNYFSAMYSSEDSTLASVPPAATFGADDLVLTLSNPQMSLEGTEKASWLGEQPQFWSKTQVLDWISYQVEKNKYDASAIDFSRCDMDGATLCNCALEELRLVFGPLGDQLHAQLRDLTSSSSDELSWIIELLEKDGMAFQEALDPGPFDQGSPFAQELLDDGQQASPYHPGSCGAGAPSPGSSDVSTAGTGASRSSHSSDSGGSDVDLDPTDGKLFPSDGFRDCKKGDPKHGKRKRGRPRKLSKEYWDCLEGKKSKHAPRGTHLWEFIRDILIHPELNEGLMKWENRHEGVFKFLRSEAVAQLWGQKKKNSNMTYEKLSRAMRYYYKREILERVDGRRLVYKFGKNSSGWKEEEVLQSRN
Conditions: protein: recombinant; tags: N-terminal GST; dsDNA, one strand shown. The gist of the method:
as §1

The target in another assay is CRX (Homo sapiens, UniProt O43186 1-299). The settings on record: protein: recombinant; tags: N-terminal GST; dsDNA, one strand shown. The gist of the method: as §1
The next assay deals with ETV1 (Homo sapiens, UniProt P50549 1-477). The settings on record: protein: recombinant; tags: N-terminal GST; dsDNA, one strand shown. Put shortly:
as §1

The target in the next assay is T6, ERF (Homo sapiens, UniProt P50548 1-548).
T6 sequence: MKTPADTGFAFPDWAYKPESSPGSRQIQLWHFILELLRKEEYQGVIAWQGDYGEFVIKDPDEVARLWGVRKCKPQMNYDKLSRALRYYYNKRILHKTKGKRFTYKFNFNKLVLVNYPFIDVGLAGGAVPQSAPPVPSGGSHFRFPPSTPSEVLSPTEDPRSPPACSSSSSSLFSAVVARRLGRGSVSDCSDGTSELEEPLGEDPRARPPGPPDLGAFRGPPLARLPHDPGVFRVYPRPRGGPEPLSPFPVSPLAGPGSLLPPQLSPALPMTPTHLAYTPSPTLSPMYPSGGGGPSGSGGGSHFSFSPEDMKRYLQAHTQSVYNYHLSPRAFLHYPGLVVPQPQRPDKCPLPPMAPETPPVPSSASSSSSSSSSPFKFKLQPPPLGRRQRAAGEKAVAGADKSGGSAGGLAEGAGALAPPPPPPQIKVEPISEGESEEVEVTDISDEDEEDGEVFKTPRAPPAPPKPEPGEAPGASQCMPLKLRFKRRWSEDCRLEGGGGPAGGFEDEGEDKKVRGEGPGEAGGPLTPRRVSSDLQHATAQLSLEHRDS
The settings on record: protein: recombinant; tags: N-terminal GST; dsDNA, one strand shown. Put shortly:
as §1

The target in the next assay is T7, ETV3L (Homo sapiens, UniProt Q6ZN32 1-361).
T7 sequence: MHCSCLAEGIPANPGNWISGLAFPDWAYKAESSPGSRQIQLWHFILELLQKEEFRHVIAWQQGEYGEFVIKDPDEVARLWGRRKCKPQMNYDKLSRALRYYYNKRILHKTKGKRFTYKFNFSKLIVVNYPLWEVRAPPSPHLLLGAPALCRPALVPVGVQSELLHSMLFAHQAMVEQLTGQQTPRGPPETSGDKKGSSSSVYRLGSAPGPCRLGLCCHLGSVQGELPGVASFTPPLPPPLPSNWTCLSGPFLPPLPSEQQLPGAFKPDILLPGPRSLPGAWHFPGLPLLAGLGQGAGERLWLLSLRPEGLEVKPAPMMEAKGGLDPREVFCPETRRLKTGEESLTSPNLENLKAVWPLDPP
The settings on record: protein: recombinant; tags: N-terminal GST; dsDNA, one strand shown. Put shortly: as §1

Another assay has as its target T8, ETS2 (Homo sapiens, UniProt P15036 1-469).
T8 sequence: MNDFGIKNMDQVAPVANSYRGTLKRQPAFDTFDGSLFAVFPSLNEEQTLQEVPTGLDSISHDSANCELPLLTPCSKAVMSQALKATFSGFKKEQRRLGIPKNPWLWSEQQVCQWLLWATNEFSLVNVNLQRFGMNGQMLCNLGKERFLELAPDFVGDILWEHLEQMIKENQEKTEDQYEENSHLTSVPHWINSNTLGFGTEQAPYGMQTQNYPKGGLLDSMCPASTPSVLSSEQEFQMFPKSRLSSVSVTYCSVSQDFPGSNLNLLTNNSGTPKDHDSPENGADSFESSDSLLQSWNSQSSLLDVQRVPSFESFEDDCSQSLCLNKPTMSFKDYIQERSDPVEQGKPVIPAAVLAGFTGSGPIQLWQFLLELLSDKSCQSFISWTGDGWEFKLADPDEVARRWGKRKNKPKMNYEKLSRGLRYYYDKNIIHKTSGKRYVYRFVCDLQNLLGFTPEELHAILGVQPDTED
Conditions: protein: recombinant; tags: N-terminal GST; dsDNA, one strand shown. Put shortly:
as §1

Another assay deals with T9, SPDEF (Homo sapiens, UniProt O95238 1-335).
T9 sequence: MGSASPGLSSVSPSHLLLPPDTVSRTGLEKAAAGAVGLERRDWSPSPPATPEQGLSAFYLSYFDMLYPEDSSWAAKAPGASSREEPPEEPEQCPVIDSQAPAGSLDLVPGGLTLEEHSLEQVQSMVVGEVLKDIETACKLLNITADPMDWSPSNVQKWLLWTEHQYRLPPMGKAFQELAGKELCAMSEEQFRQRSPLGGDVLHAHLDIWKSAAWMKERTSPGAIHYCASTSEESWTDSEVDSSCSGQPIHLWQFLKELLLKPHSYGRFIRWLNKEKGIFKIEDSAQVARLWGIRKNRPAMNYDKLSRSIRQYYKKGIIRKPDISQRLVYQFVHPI
The settings on record: protein: recombinant; tags: N-terminal GST; dsDNA, one strand shown. Put shortly: as §1

The next assay addresses T10, ETV7 (Homo sapiens, UniProt Q9Y603 1-341).
T10 sequence: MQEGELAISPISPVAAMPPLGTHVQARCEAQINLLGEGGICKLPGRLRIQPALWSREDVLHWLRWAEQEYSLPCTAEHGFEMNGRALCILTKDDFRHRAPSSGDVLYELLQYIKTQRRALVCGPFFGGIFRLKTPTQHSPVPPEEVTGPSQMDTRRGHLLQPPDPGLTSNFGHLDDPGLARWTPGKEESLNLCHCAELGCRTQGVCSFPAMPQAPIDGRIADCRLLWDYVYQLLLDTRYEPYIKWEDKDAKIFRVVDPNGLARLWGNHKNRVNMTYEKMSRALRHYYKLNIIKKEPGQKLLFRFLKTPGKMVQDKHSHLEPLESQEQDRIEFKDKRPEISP
Conditions: protein: recombinant; tags: N-terminal GST; dsDNA, one strand shown. The gist of the method:
as §1

The next assay deals with T11, ELF5 (Homo sapiens, UniProt Q9UKW6-2 1-255).
T11 sequence: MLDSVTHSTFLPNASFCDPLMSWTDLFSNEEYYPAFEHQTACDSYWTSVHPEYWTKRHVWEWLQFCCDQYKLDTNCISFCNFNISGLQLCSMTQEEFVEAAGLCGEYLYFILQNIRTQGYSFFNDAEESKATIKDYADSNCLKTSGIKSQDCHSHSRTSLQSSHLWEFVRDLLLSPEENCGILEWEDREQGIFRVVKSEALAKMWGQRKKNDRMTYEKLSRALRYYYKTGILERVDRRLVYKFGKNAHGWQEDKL
The settings on record: protein: recombinant; tags: N-terminal GST; dsDNA, one strand shown. The gist of the method: as §1

In another assay the target is T12, ETV3 (Homo sapiens, UniProt P41162-2 1-143).
T12 sequence: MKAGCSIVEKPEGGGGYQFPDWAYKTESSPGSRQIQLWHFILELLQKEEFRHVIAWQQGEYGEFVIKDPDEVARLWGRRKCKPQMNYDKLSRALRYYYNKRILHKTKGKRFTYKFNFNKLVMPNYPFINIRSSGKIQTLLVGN
The settings on record: protein: recombinant; tags: N-terminal GST; dsDNA, one strand shown. The gist of the method: as §1

The target of the next assay is ETV6 (Homo sapiens, UniProt P41212 1-452). The settings on record: protein: recombinant; tags: N-terminal GST; dsDNA, one strand shown. The gist of the method: as §1
Sequence of ETV6 (P41212 whole entry): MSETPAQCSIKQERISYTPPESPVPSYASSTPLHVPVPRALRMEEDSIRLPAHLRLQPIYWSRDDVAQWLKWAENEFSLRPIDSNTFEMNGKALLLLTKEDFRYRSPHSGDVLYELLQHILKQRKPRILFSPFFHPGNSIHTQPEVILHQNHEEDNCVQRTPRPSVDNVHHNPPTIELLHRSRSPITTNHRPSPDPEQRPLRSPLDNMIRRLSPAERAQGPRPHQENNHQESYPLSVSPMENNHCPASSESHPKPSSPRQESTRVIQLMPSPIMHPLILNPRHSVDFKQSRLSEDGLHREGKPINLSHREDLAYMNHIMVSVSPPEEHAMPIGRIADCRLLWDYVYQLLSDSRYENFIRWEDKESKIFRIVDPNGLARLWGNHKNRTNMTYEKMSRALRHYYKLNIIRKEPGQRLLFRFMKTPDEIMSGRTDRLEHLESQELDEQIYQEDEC

Sequence of ETV1 (P50549 whole entry): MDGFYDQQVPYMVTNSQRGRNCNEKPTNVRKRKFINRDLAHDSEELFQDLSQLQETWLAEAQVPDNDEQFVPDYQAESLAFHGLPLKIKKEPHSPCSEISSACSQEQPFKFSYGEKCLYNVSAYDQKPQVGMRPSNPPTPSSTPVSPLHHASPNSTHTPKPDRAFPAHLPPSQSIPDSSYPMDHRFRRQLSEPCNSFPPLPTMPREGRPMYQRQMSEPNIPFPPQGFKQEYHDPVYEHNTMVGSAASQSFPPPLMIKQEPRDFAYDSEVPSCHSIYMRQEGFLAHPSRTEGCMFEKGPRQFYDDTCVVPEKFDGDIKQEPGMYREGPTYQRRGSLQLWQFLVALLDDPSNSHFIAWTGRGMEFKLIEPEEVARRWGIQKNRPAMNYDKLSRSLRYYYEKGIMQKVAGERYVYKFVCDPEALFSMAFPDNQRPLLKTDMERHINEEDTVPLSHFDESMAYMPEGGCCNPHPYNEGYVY
Sequence of CRX (O43186 whole entry): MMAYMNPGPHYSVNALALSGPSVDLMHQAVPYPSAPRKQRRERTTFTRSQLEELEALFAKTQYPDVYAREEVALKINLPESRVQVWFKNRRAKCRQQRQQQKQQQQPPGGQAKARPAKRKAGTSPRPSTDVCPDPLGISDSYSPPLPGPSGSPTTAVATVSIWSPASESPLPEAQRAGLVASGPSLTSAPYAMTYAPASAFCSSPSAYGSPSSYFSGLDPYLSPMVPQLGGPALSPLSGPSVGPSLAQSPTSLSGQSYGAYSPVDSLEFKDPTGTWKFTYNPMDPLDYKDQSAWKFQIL
Sequence of HSF1 (Q00613 whole entry): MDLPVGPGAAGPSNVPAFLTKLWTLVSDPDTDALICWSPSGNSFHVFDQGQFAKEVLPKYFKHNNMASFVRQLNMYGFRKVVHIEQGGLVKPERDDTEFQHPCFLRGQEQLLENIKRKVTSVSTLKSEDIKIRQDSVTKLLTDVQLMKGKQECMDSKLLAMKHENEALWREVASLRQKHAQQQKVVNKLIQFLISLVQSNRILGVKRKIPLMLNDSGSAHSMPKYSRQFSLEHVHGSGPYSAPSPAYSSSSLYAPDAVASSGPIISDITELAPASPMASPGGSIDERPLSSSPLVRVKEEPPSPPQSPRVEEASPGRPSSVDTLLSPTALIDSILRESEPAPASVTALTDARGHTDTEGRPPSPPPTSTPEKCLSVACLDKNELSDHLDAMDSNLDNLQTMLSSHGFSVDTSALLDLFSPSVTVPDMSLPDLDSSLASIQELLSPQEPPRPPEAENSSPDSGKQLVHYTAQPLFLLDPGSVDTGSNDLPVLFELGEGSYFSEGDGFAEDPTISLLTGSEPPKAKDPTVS
Sequence of ELF4 (Q99607 whole entry): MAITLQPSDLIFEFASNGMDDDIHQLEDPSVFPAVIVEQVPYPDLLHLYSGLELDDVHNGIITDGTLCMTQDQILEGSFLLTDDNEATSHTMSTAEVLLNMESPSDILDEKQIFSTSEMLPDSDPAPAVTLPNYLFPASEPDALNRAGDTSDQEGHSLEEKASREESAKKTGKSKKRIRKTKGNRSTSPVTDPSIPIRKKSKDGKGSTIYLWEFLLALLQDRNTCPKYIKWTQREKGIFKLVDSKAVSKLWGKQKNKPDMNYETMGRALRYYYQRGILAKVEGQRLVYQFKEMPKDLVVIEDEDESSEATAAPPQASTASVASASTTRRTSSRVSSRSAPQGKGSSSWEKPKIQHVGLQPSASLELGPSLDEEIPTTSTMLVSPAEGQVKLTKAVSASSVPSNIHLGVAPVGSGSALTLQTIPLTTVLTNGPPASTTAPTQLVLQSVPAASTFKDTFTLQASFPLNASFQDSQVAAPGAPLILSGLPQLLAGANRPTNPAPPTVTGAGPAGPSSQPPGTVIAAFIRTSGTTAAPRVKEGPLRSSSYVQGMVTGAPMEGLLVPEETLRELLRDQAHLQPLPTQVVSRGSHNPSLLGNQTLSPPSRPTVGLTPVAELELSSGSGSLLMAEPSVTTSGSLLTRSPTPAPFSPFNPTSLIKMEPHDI
Sequence of ETV5 (P41161 whole entry): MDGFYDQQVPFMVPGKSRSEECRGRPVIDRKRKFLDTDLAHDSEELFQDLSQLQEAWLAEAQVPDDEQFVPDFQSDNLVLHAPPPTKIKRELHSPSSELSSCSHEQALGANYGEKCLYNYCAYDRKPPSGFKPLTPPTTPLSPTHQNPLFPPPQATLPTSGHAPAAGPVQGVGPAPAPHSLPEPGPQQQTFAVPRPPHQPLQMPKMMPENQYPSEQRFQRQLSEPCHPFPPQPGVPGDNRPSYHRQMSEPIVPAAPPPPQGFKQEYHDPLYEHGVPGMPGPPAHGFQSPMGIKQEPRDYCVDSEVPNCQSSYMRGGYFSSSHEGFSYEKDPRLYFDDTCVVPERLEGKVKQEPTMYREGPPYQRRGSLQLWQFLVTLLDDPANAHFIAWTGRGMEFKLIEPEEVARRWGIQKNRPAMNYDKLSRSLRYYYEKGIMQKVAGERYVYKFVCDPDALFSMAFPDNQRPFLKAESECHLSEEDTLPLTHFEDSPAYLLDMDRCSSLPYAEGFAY

Turning to TAATAG, the binding signal with FEV is 1.18 fold enrichment (6-mer frequency, TF over GST control); in the assay with ETV5, 1.21 fold enrichment (6-mer frequency, TF over GST control); with HSF1 it was 1.54 fold enrichment (6-mer frequency, TF over GST control); with SPIC it was 1.39 fold enrichment (6-mer frequency, TF over GST control); with ELF4, 1.15 fold enrichment (6-mer frequency, TF over GST control); in the assay with ELK4, 1.19 fold enrichment (6-mer frequency, TF over GST control). Besides, the binding signal was 1.02 fold enrichment (6-mer frequency, TF over GST control) in the assay with ETV2; 1.06 fold enrichment (6-mer frequency, TF over GST control) in the assay with ELF3; 1.94 fold enrichment (6-mer frequency, TF over GST control) with CRX; 1.22 fold enrichment (6-mer frequency, TF over GST control) with ETV1; 1.24 fold enrichment (6-mer frequency, TF over GST control) with ERF; 1.12 fold enrichment (6-mer frequency, TF over GST control) in the assay with ETV3L. For the same sequence, the binding signal with ETS2 was 1.2 fold enrichment (6-mer frequency, TF over GST control); with SPDEF it was 1.19 fold enrichment (6-mer frequency, TF over GST control); with ETV7 it was 1.2 fold enrichment (6-mer frequency, TF over GST control); in the assay with ELF5 it was 1.15 fold enrichment (6-mer frequency, TF over GST control); with ETV3, 1.15 fold enrichment (6-mer frequency, TF over GST control); with ETV6 it was 1.14 fold enrichment (6-mer frequency, TF over GST control).

The values above are taken from PMC7862700, “An all-to-all approach to the identification of sequence-specific readers for epigenetic DNA modifications on cytosine”.
